From PubChem
DRD3 agonist – D3 dopamine receptor (human) agonism; AID 652048; P35462; max activation, %; D3R DiscoveRx beta-arrestin cells, luminescence, 90 min; 0.58% of 410,000 active; in the data active = max activation above about 30%
Target sequence (P35462 whole entry, looked up): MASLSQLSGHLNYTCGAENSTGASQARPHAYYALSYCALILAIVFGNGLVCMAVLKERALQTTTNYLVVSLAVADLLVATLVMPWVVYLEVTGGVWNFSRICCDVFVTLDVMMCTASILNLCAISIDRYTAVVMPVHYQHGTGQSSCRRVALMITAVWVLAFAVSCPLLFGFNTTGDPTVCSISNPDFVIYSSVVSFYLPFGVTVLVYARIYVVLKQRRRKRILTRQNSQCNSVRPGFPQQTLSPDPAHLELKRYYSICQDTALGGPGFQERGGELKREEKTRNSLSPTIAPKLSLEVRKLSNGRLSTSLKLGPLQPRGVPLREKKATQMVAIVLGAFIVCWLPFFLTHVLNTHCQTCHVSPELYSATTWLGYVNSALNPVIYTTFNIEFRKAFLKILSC
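Cells at 1500/well, incubated overnight, then treated with pinned compounds (dopamine as control) for 90 min at 37 degrees C. DiscoveRx reagent added for 30 - 60 minutes at room temperature; luminescence read.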
D1 antagonist – human D1 dopamine receptor antagonism | P21728 | HEK293 TREx D1 cells, calcium flux, dopamine EC80; active compounds read low | activity change, negative = inhibition, % at 10 µM | 3.2% of 360,000 active; in the data active = activity change below about -30%
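After overnight tetracycline induction at 30 C, force-coupled D1 HEK293 cells took up a no-wash calcium dye at room temperature. Compounds were added and monitored 180 s, and the response to EC80 dopamine was then recorded.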
DRD3 antagonist – blocks the human D3 dopamine receptor; P35462; D3R cells, DiscoveRx beta-arrestin luminescence, antagonist mode; active compounds read low; max response, negative = inhibition, %; 2.5% of 360,000 active; in the data active = max response below about -50%; inconclusive = no clear call, values can overlap the other calls
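Cells plated overnight at 1500 cells/well, then exposed to library compounds with dopamine controls for 90 minutes at 37 degrees C. DiscoveRx reagent added for 30–60 minutes at room temperature; luminescence read, quantitative HTS format.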
D1 PAM – enhances dopamine response at the human D1 receptor; potentiation, % at 10 µM; 0.036% of 360,000 active; P21728; HEK293 TREx D1 cells, calcium flux, dopamine EC20 potentiation; in the data active = potentiation above about 30%
D1 ag – human D1 receptor agonism. HEK293 T-REx D1 cells, calcium flux, agonist mode. activation, % at 2 µM. 1% of 360,000 active. AID 504660; in the data active = activation above about 30%
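Tetracycline-induced HEK293 TREx D1 cells, force-coupled to calcium signalling, were dye-loaded with a no-wash calcium kit. Compound was pin-added after a 10 s baseline. Fluorescence was read kinetically at 1 cycle/s for 180 s, with calcium rises flagged as agonism.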
Of the large screens only hits and unclear results are named; the others gave an inactive call; ! = a repeat was not active. An excerpt weighted towards active compounds, which were near 6% of everything screened.

Cc1ccc(S(=O)(=O)NCc2ccc(C(=O)NCCCN3CCC(Cc4ccccc4)CC3)cc2)cc1	D1 antagonist -83
Cc1ccccc1C(=O)Nc1cccc(C(=O)N/N=C/c2cc(Cl)cc([N+](=O)[O-])c2O)c1	DRD3 antagonist -52
CC(=O)c1[nH]c(C)c(C(=O)NCc2ccc(Cl)cc2)c1C	D1 ag 39 (no result: DRD3 antagonist)
O=C1c2ccccc2NC(c2ccc3c(c2)OCO3)N1O (stereo unspecified)	DRD3 antagonist -57
O=CN1CCCN(Cc2nc(Cc3ccccc3F)no2)CC1	none
CCCc1cc(C(=O)Nc2cccc([N+](=O)[O-])c2)cs1	D1 antagonist -32
CC(C)Oc1ccccc1NC(=O)CSc1nc2ccccc2c(=O)n1C	none
CCC(C)(C)C1CCc2[nH]nc(C(=O)NCc3ccccn3)c2C1 (stereo unspecified)	none
CCN1CCCC1CN=Cc1c(O)n(-c2ccccc2)c(=O)c2ccccc12 (stereo unspecified)	D1 antagonist -78
CCCN1CCc2c(sc(NC(=O)c3ccc(S(=O)(=O)N(C)c4ccccc4)cc3)c2C(N)=O)C1	D1 ag 133
COc1ccc(CC2=CC(=O)c3ccccc3C2=O)cc1	DRD3 antagonist -56
COC(=O)c1cccc(-n2c(C)cc(C=O)c2C)c1	D1 antagonist -30
COc1ccc2c(CCNC(=O)Nc3ccccc3)c[nH]c2c1	none
COc1ccc(S(=O)(=O)N2CCN(CCCOc3ccc(F)cc3)CC2)cc1OC	none
c1ccc2c(c1)CCN(c1nc3ccccc3n3cnnc13)C2	none
Cn1cc(/C=N/NC(=O)c2cc3cc(Br)ccc3o2)c2ccccc21	DRD3 antagonist inconclusive
CC1CCc2sc3ncnc(N4CCN(CCO)CC4)c3c2C1 (stereo unspecified)	none
O=C1C(Cl)=C(Nc2ccc(F)cc2)C(=O)N1CCc1ccccc1	D1 antagonist -35
S=c1[nH]nc(-c2cccnc2)n1Cc1ccccc1	DRD3 antagonist -52.9
C/C(=N\NC(=S)Nc1cccc(C)c1)c1ccccc1	DRD3 antagonist -52
CCOC(=O)/C(C#N)=C\c1ccc(N2CCN(C/C=C/c3ccccc3)CC2)cc1	DRD3 antagonist inconclusive, D1 ag 109
COc1ccc(C[C@H]2CN3C(=NC[C@@H]3Cc3ccc(O)cc3)N2C[C@H](C)NC(=O)c2ccc(C)c(Br)c2)cc1	D1 antagonist -42, DRD3 antagonist -81
O=C(CSc1cccc2cccnc12)N/N=C/c1ccc(F)cc1	D1 antagonist -49.9
CC(=O)Nc1ccc(NC(=O)CCS(=O)(=O)c2ccc3c(c2)CC(=O)N3C)cc1	none (no result: DRD3 antagonist)
CC[N+]1(CC)CCC(=C(c2ccccc2)c2ccccc2)C1C (stereo unspecified)	none (no result: D1 antagonist, DRD3 antagonist, D1 PAM, D1 ag)
Nc1ccc(/C=C/C(=O)c2ccco2)cc1	D1 ag 72
Cc1c(CCOC(=O)c2cc([N+](=O)[O-])cc([N+](=O)[O-])c2)sc[n+]1CC(=O)c1ccc(Br)cc1	none
CCOc1cc(CNC(=O)c2ccc(Cn3c(=O)c4cccn4c4cccnc43)cc2)ccc1OC	none (no result: DRD3 antagonist)
CC(C)Cn1c(/C=N/Nc2nc3ccccc3[nH]2)nc2ccccc21	DRD3 antagonist -70.8
CNCC[C@H](Oc1cccc2ccccc12)c1cccs1	D1 ag 60.9
CCS(=O)(=O)c1ncc(Cl)c(C(=O)N(Cc2ccccc2)Cc2ccco2)n1	none (no result: DRD3 antagonist)
Cn1cc(C(F)(F)F)nc1-c1ccc(OCC(O)CNCCOc2ccc(O)c(C(N)=O)c2)cc1 (stereo unspecified)	DRD3 agonist 101
CC(=O)c1ccc(N2CCN(C(=O)CCC(=O)Nc3ccc4nc(N5CCN(C)CC5)cc(C)c4c3)CC2)cc1	D1 antagonist -37
Cc1cccc(C)c1NC(=O)CSc1ncnc2[nH]ncc12	none (no result: D1 antagonist, D1 PAM, D1 ag)
Cc1ccc(CSCCNC(=O)CN(c2cccc(C)c2C)S(=O)(=O)c2ccccc2)cc1	none (no result: DRD3 antagonist)
O=C(O)Cc1sc(Nc2ccccc2)nc1-c1ccccc1	none (no result: DRD3 antagonist)
CCCC(=O)N(c1ccc2oc(-c3ccccc3)c(C(=O)OCC)c2c1)S(=O)(=O)c1ccc(C)cc1	none (no result: DRD3 antagonist)
Brc1ccc(-c2csc(N/N=C/c3ccco3)n2)cc1	DRD3 agonist 30
C[n+]1ccccc1/C=C/c1ccc([N+](=O)[O-])cc1	none
CC(C)CCC[C@@H](C)[C@H]1CC[C@H]2[C@@H]3CC=C4C[C@@H](O)CC[C@]4(C)[C@H]3CC[C@]12C	none (no result: D1 antagonist, DRD3 antagonist, D1 PAM, D1 ag)
Cc1ccccc1C(=O)NNC(=S)NC(=O)c1ccc(Cl)cc1Cl	D1 antagonist -52.2, D1 ag 157.7
COc1ccc(CCNC(=O)CN(c2ccccc2OC)S(=O)(=O)c2ccc(C)cc2)cc1	D1 antagonist -36!, D1 ag 37!
CC(=O)N1CCN(c2cc(N3CCCC3)c(F)cc2[N+](=O)[O-])CC1	none
O=C(NC1CCN(Cc2ccccc2)CC1)c1cccc(S(=O)(=O)Nc2ccc(SC(F)F)cc2)c1	DRD3 antagonist -101 (no result: D1 antagonist, D1 PAM, D1 ag)
Cc1ccccc1C(=O)/C(C#N)=N/Nc1c(C)n(C)n(-c2ccccc2)c1=O	DRD3 antagonist inconclusive
COc1cc(NC(=O)CC2C(=O)N(c3cccc(C)c3)C(=O)N2Cc2ccco2)cc(OC)c1 (stereo unspecified)	DRD3 agonist 61.9 (no result: DRD3 antagonist)
COc1cccc(OC)c1OCCCN1CCC(Cc2ccccc2)CC1	DRD3 antagonist -95.2
CC(C)CNC(=O)CSc1nc2scc(-c3ccccc3)c2c(=O)[nH]1	DRD3 agonist 48
CC1CN(C(=O)CCN2C(=O)c3ccccc3C2=O)CC(C)O1 (stereo unspecified)	D1 antagonist -31.7
O=C1CCc2ccc(OCCCCN3CCN(c4cccc(Cl)c4Cl)CC3)cc2N1	D1 antagonist -44 (no result: DRD3 agonist, DRD3 antagonist, D1 PAM, D1 ag)
O=S1(=O)c2ccccc2N(Cc2ccccc2F)c2ccccc21	none (no result: DRD3 antagonist)
CC(O)CN(C)C (stereo unspecified)	none (no result: D1 antagonist, DRD3 antagonist, D1 PAM, D1 ag)
COc1ccc(C(=O)N/N=C(/C)c2cccc(NC(=O)c3ccccc3F)c2)cc1	none
CC(Nc1oc(-c2ccc(COc3ccccc3)o2)nc1C#N)c1ccccc1 (stereo unspecified)	none (no result: DRD3 antagonist)
C/C=C(\C)C(=O)NCCN1C2=NC[C@H](Cc3ccccc3)N2C[C@H]1Cc1ccc(O)cc1	none
COCCCN1C(=O)C(CC(=O)NCc2cccs2)CC(C(=O)N(C(C)C)C(C)C)=C1C (stereo unspecified)	none (no result: D1 antagonist, D1 PAM, D1 ag)
CCCS(=O)(=O)N1CCCC(C(=O)NCCCN2CCN(c3ccccc3F)CC2)C1 (stereo unspecified)	DRD3 agonist 31, D1 antagonist -38, DRD3 antagonist -53
CCC(=O)OCC(=O)[C@@]1(OC(=O)CC)[C@H](C)C[C@H]2[C@H]3[C@H]([C@@H](O)C[C@@]21C)[C@@]1(C)C=CC(=O)C=C1C[C@H]3Cl	none (no result: D1 antagonist, DRD3 antagonist, D1 PAM, D1 ag)
O=C1COc2ccc(C(=O)COC(=O)CCCOc3ccccc3)cc2N1	none (no result: D1 antagonist, D1 PAM, D1 ag)
CNC[C@@H](C)NC[C@@H](Cc1ccccc1)NCCc1ccccc1	DRD3 antagonist -86.3
Cc1ccc(NC(=O)CSc2nnc(N)s2)c(C)c1	none (no result: DRD3 antagonist)
